The text below walks through data of PubChem BioAssay AID504809 (National Center for Advancing Translational Sciences (NCATS), 2011).

Records with an inconclusive call do not appear. Where a call stands in place of a potency, no number is given. Active and inactive are the calls of the source. The call rests on the fitted dose curve; in most records, active means well fitted curve in the direction sought with a large enough effect; inconclusive means small, poorly fitted or top-dose-only effect, or another doubt; inactive means no such curve, though single readings can be large or run the other way.

This experiment can be described thus: Followup screen for small molecules that induce DNA re-replication in MCF 10A normal breast cells. The settings on record: MCF 10A DNA re-replication, Hoechst nuclear intensity, 48 h; series mostly up to 46.1 µM. From the text: NIH Molecular Libraries Probe Production Network [MLPCN] NIH Chemical Genomics Center [NCGC] MLPCN Grant: Fast Track K99 CA136555 Assay Provider: Melvin DePamphilis, NICHD, NIH Assay Overview Eukaryotic cells normally restrict genome duplication to once per cell division. When this process is aberrant, DNA re-replication occurs when cells reinitiate DNA replication before the first round of replication is complete. DNA re-replication induces the DNA damage response, arrests cell proliferation, and triggers apoptosis. The cell cycle components cyclin A, Cdt-1, Cdc6 and geminin are critical regulators of this process and their misregulation results in DNA re-replication in normal and cancer cells. To identify compounds that induce re-replication in normal cells, an image-based assay was used to measure DNA content of nuclei, as detected by the fluorescent DNA binding dye, Hoechst. Cell nuclei were imaged by a fluorescence scanning plate imager and compounds that induce DNA re-replication were identified by the increase of nuclei with elevated fluorescence intensity.
Assay Protocol Summary For screening, 250 cells in 5 uL/well were dispensed into black clear 1536-well plates (Aurora) using a solenoid-based dispenser. Following transfer of 23 nL compound or DMSO vehicle by a pin tool, the plates were incubated 48 hr at 37 C and 5% CO2. After addition of 1 uL/well Hoescht stain, the plates were incubated 40 min at 37 C, 5% CO2 and total intensity of fluorescent objects (nuclei) were enumerated by an Acumen Explorer Ex3 (TTP LabTech) fluorescence scanning plate imager (405 nm excitation, 500-530 nm emission). Keywords: NIH Roadmap, MLPCN, MLI, MLSMR, qHTS, NCGC, DNA replication, cancer
Consider `COc1cc([C@@H]2c3cc4c(cc3[C@H](O)[C@@H]3COC(=O)[C@H]23)OCO4)cc(OC)c1OC`, for which the Potency was 26.8 nM (active).

For the molecule `NCC#Cc1ccccc1`, the Potency result was “inactive”.

In the case of `CC(C)NP(=O)(NC(C)C)OP(=O)(NC(C)C)NC(C)C`, the Potency result is “inactive”.
